Experimental data as given in PubChem BioAssay (NCI).
About 79,000 compounds went through this panel and 15% of them were active in at least one assay; those are over-represented in the sample as a whole. Values without a mark were called inactive. Calls of active or inactive are those of the source. Cut-off read from the data, not from the text of the source: active = growth inhibition above about 70%; inactive = the rest.

Columns and labels:
[1] = NCI Yeast Anticancer Drug Screen. Data for the rad50 strain (AID 155);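 note: 0% = growth of vehicle-only cultures of the same strain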; conditions: S. cerevisiae rad50 strain growth inhibition, hits give high values
Method in brief: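 Compounds were tested on a yeast strain with an engineered DNA damage repair alteration; the reported value is growth inhibition normalised to vehicle treatment.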

[2] = NCI Yeast Anticancer Drug Screen. Data for the mec2-1 strain (AID 157); conditions: S. cerevisiae mec2-1 strain, hits give high values
Method in brief: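 Mutant yeast (mec2-1) grown with compound; growth inhibition relative to vehicle control reported.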

[3] = NCI Yeast Anticancer Drug Screen. Data for the sgs1 mgt1 strain (AID 161);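 note: 0% = growth of cultures given vehicle only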; conditions: S. cerevisiae sgs1 mgt1 strain, hits give high values
Method in brief: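 Growth of a repair-deficient yeast mutant was monitored after compound treatment and expressed as inhibition relative to vehicle-treated cultures.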

[4] = NCI Yeast Anticancer Drug Screen. Data for the cln2 rad14 strain (AID 165);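 note: 0% = growth equal to vehicle treated cultures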; conditions: S. cerevisiae cln2 rad14 strain, hits give high values
Method in brief: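 Readout is yeast growth inhibition versus vehicle-treated controls, using a strain with cln2 and rad14 alterations exposed to compound.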

[5] = NCI Yeast Anticancer Drug Screen. Data for the bub3 strain (AID 167); conditions: S. cerevisiae bub3 mutant strain, hits give high values
Method in brief: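 Growth of a checkpoint-deficient yeast mutant is measured after compound exposure. Values represent inhibition relative to vehicle.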

[6] = NCI Yeast Anticancer Drug Screen. Data for the mlh1 rad18 strain (AID 175); conditions: S. cerevisiae mlh1 rad18 strain growth inhibition, hits give high values
Method in brief: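 Genetically defined yeast (DNA repair-deficient) exposed to compounds; growth inhibition determined relative to vehicle.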

[7] = at 5.0 µM (retest, dose inferred, filed as 0.5)
[8] = at 50.0 µM (retest, dose inferred, filed as 5.0)

SMILES | growth inhibition [1, 7] | growth inhibition [1, 8] | growth inhibition ([1]; at 50.0 µM) | growth inhibition [2, 7] [%] | growth inhibition [2, 8] | growth inhibition ([2]; at 50.0 µM) | growth inhibition [3, 7] [%] | growth inhibition [3, 8] | growth inhibition ([3]; at 50.0 µM) | growth inhibition [4, 7] [%] | growth inhibition [4, 8] | growth inhibition ([4]; at 50.0 µM) | growth inhibition [5, 7] | growth inhibition [5, 8] | growth inhibition ([5]; at 50.0 µM) | growth inhibition [6, 7] | growth inhibition [6, 8] | growth inhibition ([6]; at 50.0 µM)
N#Cc1c(-c2ccc(Cl)cc2)c2c(n(C3OC(CO)C(O)C(O)C3O)c1=S)CCCC2 (configuration not stated) | -3% | 88% (active) | 9.95% | -2 | 77% (active) | 10.5% | -1 | 96% (active) | -8.85% | 3 | 86% (active) | 31.2% | 3% | 96% (active) | 1% | -2% | 96% (active) | 14.9%
O=C1/C(=C\c2ccccc2)C(NC2CCCCC2)c2ccccc21 (configuration not stated) | 73% (active) | 99% (active) | 99.6% (active) | 43 | 99% (active) | 99.7% (active) | 65 | 98% (active) | 99.7% (active) | 37 | 100% (active) | 99.5% (active) | 75% (active) | 99% (active) | 99.5% (active) | 74% (active) | 99% (active) | 99.5% (active)
CN(Nc1ccc(Cl)cc1)c1ccc(Cl)cc1 | 1% | 95% (active) | 73.2% (active) | 12 | 98% (active) | 64% | 0 | 97% (active) | 79.2% (active) | 5 | 95% (active) | 53.1% | 9% | 97% (active) | 77% (active) | -9% | 96% (active) | 75.3% (active)
O/N=C\c1ccc(-c2ccccc2)cc1 | -17% | 87% (active) | 74% (active) | -13 | 64% | 47.6% | -8 | 88% (active) | 87% (active) | 17 | 67% | 51.1% | 2% | 83% (active) | 77.7% (active) | 6% | 91% (active) | 49.6%
CCOC(=O)c1c(Cl)nnc(-c2ccccc2)c1-c1ccccc1 | 0% | 98% (active) | 98.2% (active) | 1 | 99% (active) | 96.2% (active) | -2 | 98% (active) | 96.3% (active) | 1 | 97% (active) | 92.3% (active) | 13% | 98% (active) | 97.5% (active) | -1% | 98% (active) | 98% (active)
Cc1ccnc2sc3ccccc3c(=O)c12 | 15% | 96% (active) | 86.8% (active) | 14 | 93% (active) | 82.5% (active) | 4 | 92% (active) | 80.6% (active) | 4 | 76% (active) | 68.5% | 6% | 92% (active) | 83.5% (active) | 11% | 95% (active) | 83.9% (active)
O=S1(=O)c2ccccc2C(Br)C1Br (configuration not stated) | 31% | 98% (active) | 99.2% (active) | 30 | 99% (active) | 99.5% (active) | 27 | 99% (active) | 58.4% | 22 | 99% (active) | 99% (active) | 25% | 98% (active) | 99.6% (active) | 56% | 99% (active) | 99.3% (active)
C1=CN2C(c3ccccc3)=NN(c3ccccc3)[C@@H]2c2ccccc21 | -4% | 70% (active) | 60.6% | -6 | 53% | 42% | -3 | 50% | 56.3% | 0 | 22% | 27.8% | 1% | 79% (active) | 59.5% | 2% | 72% (active) | 54.8%
CC(=O)OC1SC(C)(C)n2c1nc1ccccc1c2=O (configuration not stated) | 1% | 56% | 44.1% | -5 | 53% | 23.7% | 6 | 51% | 41% | -8 | 43% | 69.4% | 1% | 39% | 18.8% | 2% | 50% | 72% (active)
